The values that follow come from PubChem BioAssay (NCI).

Compounds without any hit were thinned out: in the full panel of roughly 83,000, 20% have a hit.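 Note: values are percent growth. 100 is the growth of untreated cells, values between 100 and 0 indicate rising inhibition; between -100 and 0 indicates cell death.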 Values without a mark were called inactive. Active and inactive are the calls of the source. The calls were made as follows: active = growth percent below 10; inactive = the rest.

Test systems include T-47D breast; BT-549 breast; MDA-MB-435 melanoma; SW-620 colon; MCF7 breast; HCT-116 colon; HCC-2998 colon; KM12 colon.
Experiment in all cases: NCI-60 one-dose screen, 48 h (100 = growth as untreated, 0 = no growth, -100 = all killed)
Common to all, as to conditions: 10 µM unless noted

For `N=C(N)c1ccc(-c2ccc(-c3ccc(F)cc3)s2)s1`, the growth is -38.2% (active) in the experiment with T-47D breast; 80% in the experiment on BT-549 breast; -88.7% (active) in the experiment on MDA-MB-435 melanoma; -65.2% (active) with SW-620 colon; -67% (active) in the experiment on MCF7 breast; -57.3% (active) in the experiment with HCT-116 colon. Besides, in the experiment with HCC-2998 colon, the growth is -73.3% (active).
`O=C1NC(=C(Cl)Cl)/C(=N/S(=O)(=O)NCCc2c[nH]c3ccccc23)N1`: the growth is 47.1% in the experiment on T-47D breast; 9.16% (active) with BT-549 breast; 25.1% in the experiment with MDA-MB-435 melanoma; 54.3% with SW-620 colon; 14.2% in the experiment on MCF7 breast; 34.9% with HCT-116 colon. Besides, the growth in the experiment on HCC-2998 colon was 98.3%.
Consider `COC(=O)/C=C1/SC(=Nc2cccc(Cl)c2)N(CCc2c[nH]c3ccc(O)cc23)C1=O`, for which the growth in the experiment on T-47D breast is 12.6%; with BT-549 breast, 0.746% (active); in the experiment with MDA-MB-435 melanoma, 15.9%; in the experiment on SW-620 colon, 0.219% (active); with MCF7 breast, 15.9%; in the experiment with HCT-116 colon, -33% (active). The growth with HCC-2998 colon was 2.25% (active).
With `CCSC1=CC(=O)c2ccccc2C1=O`, the growth is -41.9% (active) in the experiment with T-47D breast; 91.4% in the experiment with BT-549 breast; 80.2% with MDA-MB-435 melanoma; 54.9% with SW-620 colon; 12.9% with MCF7 breast; 2.56% (active) in the experiment on HCT-116 colon. For the same molecule, in the experiment on HCC-2998 colon, the growth was 117%.
For `CC(C(=O)O)n1c(O)c(C=Nc2cccnc2)sc1=S` (stereo unspecified), the growth was 81.2% with T-47D breast; 89.2% in the experiment with BT-549 breast; 100% with MDA-MB-435 melanoma; 102% in the experiment with SW-620 colon; 86.7% in the experiment on MCF7 breast; 89.4% in the experiment on HCT-116 colon. For the same molecule, the growth with HCC-2998 colon was 111%; with KM12 colon, 98.7%.
Regarding `CN1CCN(CCCOc2ccc3ncnc(Nc4ccc(Oc5cccc(F)c5)c(Cl)c4)c3c2)CC1`, the growth with T-47D breast was 20.8%; in the experiment on BT-549 breast it was 90.4%; in the experiment with MDA-MB-435 melanoma it was -84.8% (active); in the experiment on SW-620 colon it was -71.9% (active); with MCF7 breast, 3.01% (active); in the experiment on HCT-116 colon it was -63.6% (active). Also, the growth is -40% (active) with HCC-2998 colon and 6.17% (active) with KM12 colon.
Consider `CN(C)c1ccc(-c2cc(-c3ccc(Nc4nc(Nc5ccc(Cl)cc5)nc(Nc5ccc(Cl)cc5)n4)cc3)nc(N)c2C#N)cc1`, for which the growth with T-47D breast was 41.3%; with BT-549 breast, 95.6%; with MDA-MB-435 melanoma, 84%; with SW-620 colon, 92.8%; in the experiment with MCF7 breast, 41.9%; in the experiment on HCT-116 colon it was 60.5%. Besides, the growth in the experiment on HCC-2998 colon was 107%.
`C=C1C(=O)O[C@H]2[C@H]1CC/C(COC(=O)/C=C\C(=O)NCc1ccc(Cn3c(=O)sn(-c4ccccc4)c3=O)cc1)=C\CC[C@@]1(C)O[C@@H]21`: the growth is 67.9% in the experiment with T-47D breast; 93.5% in the experiment with BT-549 breast; 67.7% in the experiment on MDA-MB-435 melanoma; 19.9% in the experiment on SW-620 colon; 53.7% with MCF7 breast; 33.6% in the experiment with HCT-116 colon. Moreover, in the experiment with HCC-2998 colon, the growth is 105%.
Take `COc1ccc(Cl)cc1Nc1nc(C(F)(F)F)ccc1C(=O)N/N=C/c1ccccc1Cl`: the growth is -22.5% (active) with T-47D breast; 13.3% in the experiment on BT-549 breast; 26.9% in the experiment with MDA-MB-435 melanoma; 7.18% (active) in the experiment on SW-620 colon; -8.68% (active) with MCF7 breast; 14.2% in the experiment on HCT-116 colon. In the experiment on HCC-2998 colon, the growth was -11.2% (active).
With `COc1ccc(C(c2cc(OC)c(OC)c(OC)c2)N2CCCC2)cc1` (stereo unspecified), the growth is 89.8% with T-47D breast; 81.6% in the experiment with BT-549 breast; -21.8% (active) in the experiment with MDA-MB-435 melanoma; 47.8% in the experiment with SW-620 colon; 64.1% with MCF7 breast; 62.3% with HCT-116 colon. Moreover, the growth with HCC-2998 colon was 89.1%.
On to `O=C(O)c1cn(C2CC2)c2cc(N3CCN(C(=O)N/N=C/c4ccccc4)CC3)c(F)cc2c1=O`, for which the growth in the experiment on T-47D breast is 91.4%; in the experiment on BT-549 breast, 92.6%; in the experiment with MDA-MB-435 melanoma, 106%; with SW-620 colon, 110%; in the experiment on MCF7 breast, 97.3%; with HCT-116 colon, 108%. Moreover, the growth in the experiment on HCC-2998 colon is 99.9%.
For the molecule `COC(=O)Cc1nc(C#N)c(N(C)C)o1`, the growth is 89.6% in the experiment with T-47D breast; 92.6% with BT-549 breast; 103% in the experiment with MDA-MB-435 melanoma; 95.9% in the experiment on SW-620 colon; 94.9% with MCF7 breast; 97.1% in the experiment on HCT-116 colon. For the same molecule, the growth with HCC-2998 colon is 103%.
In the case of `CCCCCCCCCCCCCCCCOC(=O)c1c(C)[nH]c(/C=C2\N=C(c3ccc[nH]3)C=C2OC)c1C`, the growth in the experiment with T-47D breast was 31.2%; in the experiment with BT-549 breast it was 55.1%; with MDA-MB-435 melanoma, 15.7%; in the experiment on SW-620 colon, 10.9%; in the experiment on MCF7 breast it was 8.67% (active); in the experiment on HCT-116 colon, -0.291% (active). The growth in the experiment on HCC-2998 colon is 24.3%.
Consider `COc1ccc2c(c1)c(-c1nc(-c3cn(C)c4ncccc34)cs1)cn2CCO`, for which the growth with T-47D breast is 10.1%; in the experiment with BT-549 breast, 76.9%; with MDA-MB-435 melanoma, 86.5%; with SW-620 colon it was 93.6%; in the experiment with MCF7 breast, 12%; in the experiment with HCT-116 colon, 74.2%. In addition, the growth in the experiment on HCC-2998 colon was 95.1%.
In the case of `c1ccc(CNc2ccc3nc(CCC4CCCCC4)[nH]c3c2)cc1`, the growth was 33.9% in the experiment on T-47D breast; 72.2% in the experiment on BT-549 breast; 81.6% in the experiment on MDA-MB-435 melanoma; 67.8% in the experiment on SW-620 colon; 62% in the experiment on MCF7 breast; 54.6% with HCT-116 colon. For the same molecule, the growth with HCC-2998 colon is 45.8%.
With `C=CCn1c(SCC(=O)Nc2ccc(C(=O)/C=C/c3ccc(OC)cc3)cc2)nnc1-c1ccccc1`, the growth in the experiment with T-47D breast was 57.3%; in the experiment with BT-549 breast, 43.8%; in the experiment with MDA-MB-435 melanoma it was 49%; with SW-620 colon, 97.7%; in the experiment on MCF7 breast it was 20%; in the experiment with HCT-116 colon, 9.87% (active). The growth in the experiment with HCC-2998 colon is 102%.
Turning to `COc1ccc2c(c1)c(-c1ccc(-c3cn(C)c4ccc(OC)cc34)[nH]1)cn2C`, the growth is -51.2% (active) with T-47D breast; -28.1% (active) with BT-549 breast; 41.8% with MDA-MB-435 melanoma; -48.6% (active) in the experiment on SW-620 colon; 38.9% in the experiment with MCF7 breast; 4.08% (active) in the experiment on HCT-116 colon. Moreover, the growth in the experiment with HCC-2998 colon is -3.55% (active).
